The record followed here is PubChem BioAssay AID1490 (National Center for Advancing Translational Sciences (NCATS), 2009).

Out of some 310,000 compounds screened, about 11,000 (3.5%) were called active. Another 4% or so got no clear call; they are omitted. This excerpt belongs to a sample that is enriched for actives. Values without a mark were called inactive. The call rests on the fitted dose curve; in most records, active means well fitted inhibition curve with a large enough effect; inconclusive means small, poorly fitted or top-dose-only effect, or another doubt; inactive means no such curve, though single readings can be large or run the other way.
Potency means the concentration at half of the fitted maximal effect.

The target of the assay is 4'-phosphopantetheinyl transferase ffp (Bacillus subtilis) (UniProt Q9F4F7). As to the kind of experiment: qHTS Assay for Inhibitors of Bacillus subtilis Sfp phosphopantetheinyl transferase (PPTase).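 Further: the enzyme is Sfp with the accession as filed and its product quenches rhodamine fluorescence.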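 On largest response in the series, negative = inhibition: 0% = enzyme reaction without inhibitor and -100% = no enzyme wells.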 The following applies: Biochemical Sfp PPTase activity. A digest of the protocol: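 With Hepes-Na pH 7.6 buffer containing 10 mM MgCl2, Sfp (15 nM) modified BHQ-2-YbbR (12.5 uM) using rhodamine-CoA (5 uM). Two reads 30 minutes apart at 525/598 nm yielded each well's rate.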
In general terms: In qHTS, concentration-response curves come from the screen itself.
`CCCn1cc(S(=O)(=O)c2ccc(C)cc2)c(=O)c2cc(OCC)ccc21`: the largest response in the series, negative = inhibition is 0.066%. On the same count and under the same terms, with `Cc1cccc(NC(=O)NC2(C)CCS(=O)(=O)C2)c1` (configuration not stated) the figure was 14.2%. As to `Cc1cccc(NC(=O)c2sc3nc(N4CCOCC4)c4c(c3c2N)CCCC4)c1`, the Potency is 17.8 µM (active). Same read-out and setting: in the case of `O=C1C(c2ccccn2)=[N+]([O-])c2ccccc21` it was 56.2 µM (active). As for `CCc1ccccc1NC(=O)CSc1nnc([C@@H](NC(=O)OC(C)(C)C)C(C)CC)o1` (some centres not stated), the largest response in the series, negative = inhibition is 6.3%. With `COC(=O)c1cc(NC(=O)c2cccnc2)ccc1N1CCOCC1`, the largest response in the series, negative = inhibition is 9.31%. On the same count and under the same terms, with `CS(=O)(=O)c1ccccc1C(=O)Nc1ccc2sccc2c1` the figure was 8.96%; with `CN(Cc1ccccc1)C(=O)CCc1ccccc1`, 20.4%. `COc1ccccc1-c1nnc(SCC(=O)Nc2ccccc2)o1`: the largest response in the series, negative = inhibition was 1.67%. On the same count and under the same terms, with `COc1ccc(S(=O)(=O)N2CCN(C)CC2)c(C)c1` the figure was 13.7%; with `COC(=O)c1ccc(/C=N\n2c(C)nnc2C)cc1`, 13.8%; with `CC(=O)NC(CC(=O)Nc1nc(-c2ccccc2)c(C(C)=O)s1)c1ccccc1` (configuration not stated), 2.16%. Regarding `O=[N+]([O-])c1c(NCCO)cc(Sc2nc3ccccc3s2)c2nonc12`, the Potency is 6.31 µM (active).

For `Fc1ccc(COc2ccc(-c3nnco3)cc2)cc1`, the largest response in the series, negative = inhibition was 12.8%.

`CCOc1ccc(Nc2nc(Cc3nnc(SCC(=O)NC4CCCC4)n3C)cs2)cc1`: the Potency is 89.1 µM (active). Consider `COc1cccc(C2CC(c3cccs3)=NN2C(=O)CSC2=NCCS2)c1OC` (configuration not stated), for which the largest response in the series, negative = inhibition was -16%. With `CN(C)S(=O)(=O)N1CCC(Oc2cccc(C(=O)NCCCC3CCCC3)c2)CC1`, the largest response in the series, negative = inhibition is -2.01%. The same measure, in the same setting: with `COC(=O)c1cc(S(=O)(=O)NCC2CCN(Cc3ccc(Cl)cc3)CC2)cn1C` the figure was 11.4%; with `CC[C@@]12C=C(/C=C/c3ccccc3)[C@](CC)(C1)[C@H](c1ccccc1)CC2=O`, -22.6%. On to `O=c1cc(CO)oc(C(Nc2cccc([N+](=O)[O-])c2)c2ccccn2)c1O` (configuration not stated), for which the Potency was 20 µM (active). As to `COC(=O)[C@@]1(Cc2ccc(F)cc2)[C@H]2c3cc(C(=O)N4CCCC4)n(Cc4ccc(OC(F)(F)F)cc4)c3C[C@H]2CN1C(=O)c1ccccc1`, the largest response in the series, negative = inhibition was 24.5%. On the same count and under the same terms, in the case of `CCC(=O)Nc1nc(C)c(C(=O)Nc2cccc(Cl)c2)s1` it was 8.26%.

For `O=[N+]([O-])c1ccc(O)c(/C=N/Nc2ccccc2[N+](=O)[O-])c1`, the largest response in the series, negative = inhibition was -9.69%.

For the compound `Fc1cc(F)c2nc(Nc3nc4c(F)cccc4s3)sc2c1`, the largest response in the series, negative = inhibition was -0.873%. Still for that read-out and setting: in the case of `O=C(N/C(=C\c1ccc([N+](=O)[O-])cc1)C(=O)N1CCOCC1)c1cccc(Br)c1` it was 3.86%. Still for that read-out and setting: in the case of `Cc1c(Cl)c([N+](=O)[O-])nn1CC(=O)NCCCN1CCOCC1` it was 1.31%. With `O=C(NCCc1cccc(F)c1)C1CCCN(c2nc3ccccc3s2)C1` (configuration not stated), the largest response in the series, negative = inhibition is -6.45%. On the same count and under the same terms, in the case of `O=C(NCc1ccccn1)c1cc(Br)ccc1Cl` it was -2.95%; in that of `CCOc1cc(/C=N/O)ccc1OCc1ccccc1F`, 2.28%. Same read-out and setting: with `C=CCn1c(=S)[nH]c2nc3c(cc2c1=O)COC(C)(C)C3` the figure was -7.89%. With `CC(C)(C)OC(=O)N1CCC(C(=O)NNC(=O)c2ccc(Cl)cc2Cl)CC1`, the largest response in the series, negative = inhibition was 5.93%. On the same count and under the same terms, in the case of `CCN1CCN(c2ccc(S(=O)(=O)N3CCCCC3)cc2NC(=O)Cc2c(Cl)cccc2Cl)CC1` it was -8.91%. On to `COC1=C(N2CCOCC2)C(=O)c2ccccc2C1=O`, for which the largest response in the series, negative = inhibition is -22.9%. The same measure, in the same setting: in the case of `CN(C(=O)COC(=O)c1nc(Cl)ccc1Cl)C1CCS(=O)(=O)C1` (configuration not stated) it was 11%. Still for that read-out and setting: with `COc1ccc(OC)c(-n2c(-c3ccn[nH]3)n[nH]c2=S)c1` the figure was -5.99%. Still for that read-out and setting: with `COc1ccc(C(=O)Nc2ccccc2C(=O)N2CCN(c3ccccc3)CC2)cc1` the figure was 5.69%. Take `COc1cccc(OC)c1C(=O)Nc1ccc2c(c1)n(C)c(=O)n2C`: the largest response in the series, negative = inhibition was 6.56%.

On to `Nc1nc(NCc2ccccc2)n(-c2ccccc2)n1`, for which the largest response in the series, negative = inhibition is 16.4%. Still for that read-out and setting: in the case of `CC(OC(=O)c1ccc2noc(-c3ccccc3)c2c1)C(N)=O` (configuration not stated) it was 9.21%. In the case of `Cc1ccc(NS(=O)(=O)c2cn(C)c(=O)n(C)c2=O)c(C)c1`, the largest response in the series, negative = inhibition was 8.01%. Take `O=[N+]([O-])/C=C/c1ccc2c(ccn2Cc2ccccc2)c1`: the Potency was 25.1 µM (active). On to `C/C(=N/NC(=O)c1ccncc1)c1ccc2c(c1)OCO2`, for which the largest response in the series, negative = inhibition is 4.66%.

`CCCCOC(=O)Cn1c(=N)n(CCN(CC)CC)c2ccccc21`: the largest response in the series, negative = inhibition was 8.57%. Regarding `O=C1CSC(c2ccc(Cl)cc2)N1` (configuration not stated), the Potency is 79.4 µM (active). As for `CCC1=Nc2cc(C(=O)NCCN3CCCC3)ccc2Sc2ccc(C)cc21`, the largest response in the series, negative = inhibition was -8.33%.

As to `NS(=O)(=O)c1ccc(CCNC(=O)c2nc(CS(=O)(=O)c3ccc(Cl)cc3)no2)cc1`, the largest response in the series, negative = inhibition was 13.4%. For `O=S(=O)(c1ccc(-c2ccno2)s1)N1CCCCC1`, the largest response in the series, negative = inhibition is 11.8%. Regarding `Cc1ccc(-c2ccc(/C=C(\C#N)C(N)=S)o2)c([N+](=O)[O-])c1`, the Potency was 35.5 µM (active). Regarding `O=C1N/C(=C/c2cccn2-c2ccccc2)C(=O)N1c1cccc(Cl)c1`, the largest response in the series, negative = inhibition is 12.7%. The same measure, in the same setting: with `CCOc1ccc(N/C(N)=N/c2nc(C)c(C)c(=O)[nH]2)cc1` the figure was 12.8%. With `Cc1cccc(C)c1NC(=O)NC1=CCCN1C`, the largest response in the series, negative = inhibition is 20.1%. On the same count and under the same terms, in the case of `O=C(O)c1cc2c(cc1NC(=O)c1c(F)cccc1Cl)OCCCO2` it was 14.9%; in that of `Cc1coc2c1c(C)cc1oc(=O)c(CC(=O)NCC(=O)N[C@H](C(=O)O)C(C)C)c(C)c12`, 1.89%.

Take `O=C(NNc1ccccn1)c1ccc(Cl)nc1`: the Potency was 56.2 µM (active). As for `O=C(c1ccccc1)N1CCN(c2ccc([N+](=O)[O-])c(NCc3ccco3)c2)CC1`, the largest response in the series, negative = inhibition is 10.8%. Take `Cc1cc(C)cc(Oc2c(C(F)(F)F)oc3cc(OCC(=O)O)ccc3c2=O)c1`: the largest response in the series, negative = inhibition was 5.59%. As to `Cc1ccc(NC(=O)c2cc(-c3ccc(C)o3)nc3ccccc23)nc1`, the Potency was 10 µM (active).
